Test results reported in PubChem BioAssay AID2391 (Southern Research Specialized Biocontainment Screening …, 2010).
The whole screen tested about 310,000 compounds, of which about 410 (0.13%) were called active. Inconclusive results (about 2%) are left out. No rule for the calls is given here. The list is a sample of the results. Potency and affinity values are given separately.

Test: RSV antiviral activity via CPE protection, HEp-2 cells, primary 10 µM value included (AID 2391)
Details: RSV-induced CPE inhibition, at 10 µM, active compounds read high

CPE inhibition, inactive:
O=C(Nc1ccncc1)c1c(Cl)cccc1Cl 0%
Cc1c(C)c2c(OCC(=O)N3CCC[C@H]3C(=O)O)cc3c(c2oc1=O)CCC(C)(C)O3 0.96%
O=C(Nc1ccc(Cl)c(C(F)(F)F)c1)[C@@H]1CC=C[C@@H]2CCN(Cc3ccc(Cl)c(Cl)c3)C(=O)[C@@H]21 7.28%
O=C(Nc1ccc(Cl)c(C(F)(F)F)c1)[C@@H]1CC=C[C@@H]2CCN(Cc3ccccc3)C(=O)[C@@H]21 2.53%
COc1ccc(OC)c(Nc2nc3nonc3nc2N2CCCCC2)c1 1.59%
O=C(CCCOc1ccc(Cl)cc1Cl)Nc1ccc(O)cc1C(=O)O 0.3%
COc1ccccc1NC(=O)COc1ccc2ccccc2c1 4.1%
O=C(Cc1cccc2ccccc12)Nc1ccc(O)cc1C(=O)O 2.4%
COc1cc(NC(=O)CCCOc2ccc(Cl)cc2Cl)c(C(=O)O)cc1OC 6.77%
O=C(Cc1ccccc1C(=O)O)Nc1cccc2ccccc12 1.4%
O=C(COc1ccc2ccccc2c1)Nc1cccc(C(=O)Nc2ccccc2C(=O)O)c1 20.8%
Cc1ccc(Cl)cc1N(C(=O)c1csnn1)C(C(=O)NC1CCCC1)c1ccco1 (centres undefined) 1.87%
O=C(CN1C(=O)NC2(CCCCCC2)C1=O)Nc1ccc2c(c1)CCC2 2.7%
O=C(NCC(c1ccco1)N1CCCCC1)c1ccc(NS(=O)(=O)c2ccc(F)cc2)cc1 (centres undefined) 3.02%
COc1ccc(-c2noc(CN3CCN(c4ccccc4)CC3)n2)cc1 -0.23%
Cc1cccc(NC(=O)c2ccc(S(=O)(=O)N3CCCC3)cc2)c1C 1.87%
CC(OC(=O)c1cccn1C)C(=O)Nc1ccc2c(c1)OCO2 (centres undefined) 2.62%
CCN(CC(=O)Nc1ccc(Br)cc1)C(=O)c1nc2nc(C)cc(C)n2n1 1.87%
CC(C)(C)N1C(=O)c2ccc(C(=O)Nc3cc(C(=O)O)cc(C(=O)O)c3)cc2C1=O 0.7%
COC(=O)c1cccc(NC(=O)c2ccc3c(c2)C(=O)N(C(C)(C)C)C3=O)c1 9.97%
CCCOC(=O)Cn1cnc2scc(-c3ccc(C)cc3)c2c1=O 0.39%
COc1ccc(N=C2C(=Nc3ccc(OC)cc3)N(c3ccc(OC)cc3)C(=S)N2C)cc1 0.37%
COc1ccc(N=C2C(=Nc3ccc(OC)cc3)N(c3ccc(OC)cc3)C(=S)N2c2ccccc2)cc1 0.02%
Cc1coc2c1c(C)cc1oc(=O)c(Cc3ccccc3)c(C)c12 1.6%
Cc1cc(OC(C(=O)O)c2ccccc2)c2c(C)c(Cc3ccccc3)c(=O)oc2c1 (centres undefined) 11.6%
Cc1cc(O)c2c(C)c(CC(=O)N3CCN(C(=O)C4COc5ccccc5O4)CC3)c(=O)oc2c1 (centres undefined) 6.34%
CCOC(=O)Cc1c(C)c2ccc(N(CC)CC)cc2oc1=O 57.9%
Cc1c(CC(=O)N2CCN(C(=O)C3COc4ccccc4O3)CC2)c(=O)oc2cc(O)ccc12 (centres undefined) 0.83%
COC(=O)Cc1c(C)c2c(O)cc(C)cc2oc1=O 6.65%
C=CCN(CC(=O)Nc1c(C)cccc1CC)C(=O)SCCC 0.77%
Cc1[nH]c(C)c(S(=O)(=O)Nc2ccc(OC(F)(F)F)cc2)c1C(=O)N1CCCCC1 1.31%
C#CCOc1nc2c(c(=O)n(C)c(=O)n2C)n1Cc1ccccc1 6.97%
CCc1ccc(-c2cc(C(=O)N3N=C(C(F)F)CC3(O)C(F)F)c3ccccc3n2)cc1 (centres undefined) -3.61%
CC1c2cc3c(cc2CCN1C(=O)c1cccc(F)c1)OCCCO3 (centres undefined) 2.63%
CCCCc1ncc(CN2CCC(n3nccc3NC(=O)c3ccccc3Cl)CC2)[nH]1 0.19%
Cc1ccc(N2NC(=O)/C(=C/c3ccc(-c4ccc(Cl)c(C(=O)O)c4)o3)C2=O)cc1 0.38%
O=C(O)c1cc(-c2ccc(/C=C3\NC(=O)N(c4ccccc4)C3=O)o2)ccc1Cl 4.99%
Cc1cccnc1NC(=O)c1ccc(OCc2c(C)noc2C)cc1 1.6%
CC(C)(C)c1csc(NC(=O)c2cccnc2Cl)n1 1.36%
CCOc1ncccc1C(=O)Nc1nc(C(C)(C)C)cs1 0.68%
COc1ccc(CC2(CO)CCN(Cc3ccc(OC(F)(F)F)cc3)CC2)cc1 13.9%
COc1ccccc1NC(=O)Nc1nc(CC(=O)Nc2ccc(OC)c(OC)c2)cs1 -1.37%
Cc1cc(OCc2cc(C(=O)N(C)CCOc3ccccc3)no2)cc(C)c1Cl 13.7%
O=C(NCc1ccccc1Cl)C1CCCN(S(=O)(=O)c2cccc3nonc23)C1 (centres undefined) 0.66%
COc1ccccc1CNC(=O)C1CCCN(S(=O)(=O)c2cccc3nonc23)C1 (centres undefined) 0.88%
O=C(NCc1ccc(Cl)cc1)C1CCN(S(=O)(=O)c2cccc3nonc23)CC1 5.35%
COc1ccc(CNC(=O)C2CCN(S(=O)(=O)c3cccc4nonc34)CC2)cc1 0.73%
O=C(NNC(=O)C12CC3CC(CC(C3)C1)C2)c1ccccn1 1.78%
C/C(CC(=O)Nc1cc(C)ccn1)=N\NC(=O)C(=O)NC(C)C -0.96%
CC(=O)C1[C@H](N(C)C)CC2C3CC=C4CC(O)CC[C@]4(C)C3CC[C@@]21C (some centres undefined) 0.54%
CC12CCC(O)CC1=CCC1C2CCC2(C)C1CCC21CCC(=O)O1 (centres undefined) 7.71%
CCN(CC)S(=O)(=O)c1ccc(N2C(=O)CC2(/C=C/c2ccccc2)C(=O)NC2CCCC2)cc1 (centres undefined) 4.54%
Cc1c(Cl)ccc2c(C(=O)NCCCn3nccc3C)cc(-c3ccccn3)nc12 13.8%
Cc1nnc(NC(=O)CSc2ccc(-c3cccnc3)nn2)s1 2.73%
Cc1nnc(OCc2nc3ccccc3n2C)c2ccccc12 6.77%
Cn1c(COc2nnc(-c3ccc(Cl)cc3)c3ccccc23)nc2ccccc21 5.55%
CCC(CC)c1nnc(NC(=O)c2c(C)nn(Cc3ccccc3Cl)c2C)s1 10.8%
CC(=O)Nc1ccc(NC(=O)c2c(C)nn(Cc3ccccc3Cl)c2C)cc1 1.12%
COc1ccc(-c2nc(N=Nc3ccc(O)cc3)n[nH]2)cc1 9.37%
CN(C)S(=O)(=O)c1cc(NC(=O)CN2CCN(c3ccc(O)cc3)CC2)ccc1Cl 0.75%
COc1cccc(-c2cc3nc(-c4ccccc4)cc(N4CCCC(O)C4)n3n2)c1 (centres undefined) 14.1%
OC1CCN(c2cc(-c3ccccc3)nc3cc(-c4ccc(F)cc4)nn23)CC1 5.15%
C=CCOC(=O)C(C#N)c1nc2ccccc2nc1N1CCN(c2ccccc2OC)CC1 (centres undefined) 0.49%
C/C(=N\O)c1ccc2[nH]ccc2c1 5.17%
CC(=O)Nc1ccc2[nH]ccc2c1 -0.73%
COc1ccc(OC)c(NC(=O)c2cccc(S(=O)(=O)N(Cc3ccccc3)c3ccccc3OC)c2)c1 2.42%
Cc1nc2ccc(N=NC3=C(O)CC(C)(C)CC3=O)cc2s1 2.75%
COc1ccccc1OCCn1cc(C=O)c2ccccc21 -0.05%
O=C(NC(Cc1c[nH]c2ccccc12)C(=O)O)c1cccs1 (centres undefined) -1.85%
O=C(Nc1ccc(F)c([N+](=O)[O-])c1)c1cccs1 4.17%
COC(=O)C(Cc1c[nH]c2ccccc12)NC(=O)c1cccs1 (centres undefined) 1.21%
O=C(NC(Cc1c[nH]c2ccccc12)C(=O)N/N=C/c1cccc2ccccc12)c1cccs1 (centres undefined) 18.5%
O=C(NC(Cc1c[nH]c2ccccc12)C(=O)N1CCOCC1)c1cccs1 (centres undefined) -0.02%
O=C(NC(Cc1c[nH]c2ccccc12)C(=O)N/N=C/c1ccc(Br)cc1)c1cccs1 (centres undefined) -2.58%
CC1(C)CC(=O)c2cc(C(=O)NC3CCSC3=O)c(=O)n(-c3ccc(Cl)cc3)c2C1 (centres undefined) 0.72%
O=S(=O)(Nc1ccccc1)c1cccc2nsnc12 1.2%
CCc1ccc(N2CC(C(=O)OCC(=O)NNC(=O)c3ccccc3)CC2=O)cc1 (centres undefined) 1.46%
COc1cccc(NC(=O)C(NCC(C)(C)CN(C)C)c2ccccc2)c1 (centres undefined) 1.08%
CC1(C)Cc2cccc(C(=O)Nc3ccc(Cl)cc3)c2O1 13.1%
CC1CCN(C(=O)COC(=O)Cc2c[nH]c3ccccc23)CC1 -0.07%
CCOC(=O)N1CCc2c(sc3c2c(=O)n(-c2ccc(CC)cc2)c(=O)n3CC(=O)NCC2CCCO2)C1 (centres undefined) -1.83%
COc1cc([N+](=O)[O-])cc(/C=N/NC(=O)C(C)Nc2cccc3ccccc23)c1O (centres undefined) 7.79%
O=C(CNc1cccc2ccccc12)N/N=C/c1ccc([N+](=O)[O-])cc1 0.72%
Cc1cccnc1NC(=S)Nc1ccc(F)cc1F 1.49%
COC(=O)[C@@H]1[C@@H](C)N(Cc2ccccc2)C(=O)N[C@H]1c1cccc(C(F)(F)F)c1 3.75%
Cc1cc2nc3n(c2cc1C)CCCN3 5.29%
O=C(Nc1sc(-c2ccccc2)cc1C(=O)O)c1ccccc1 7.6%
CCOC(=O)c1cc(-c2ccccc2)sc1NC(=O)C(C)(C)C 0.09%
COc1ccc(-c2cc(-c3ccc(C)cc3)nc(SCc3nnc(-c4ccccc4)o3)c2C#N)cc1OC 2.51%
